This is a sample that favours compounds with a hit; in the whole collection about 4.2% have one here.
Mito fusion act: mitochondrial division inhibition or fusion activation; Potency, µM (highest dose often 46.1 µM), without a hit: at the top dose growth rescue (activation), most hits filed as activators; hit rate 0.23% among 320,000; S. cerevisiae fusion-defective mutant growth rescue, CellTiterGlo 48 h; AID 485298; note: % of control where 0% means no effect; nearly all actives have a fitted effect of over 45% in size
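Growth-rescue viability read-out: after 48 h at the non-permissive 37C in glycerol/ethanol YPEG, yeast mitochondrial fusion mutants are measured by CellTiterGlo luminescence; compounds (23 nl pinned per well) restoring growth score as division inhibitors or fusion activators.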
A-T KAP1 phos: candidate therapy for ataxia-telangiectasia; F2112 A-T fibroblasts, KAP-1 phosphorylation AlphaLISA; neocarzinostatin DNA damage 30 min before lysis; Potency, µM (highest dose often 57.5 µM), for inactives: top-dose activation, hits mostly activators; hit rate 0.19% among 320,000; AID 485349; note: % of control where 0% means no effect; nearly all actives have a fitted effect of over 45% in size
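ATM-like activity read as KAP-1 phosphorylation via AlphaLISA donor/acceptor antibody pairs after lysis and 6 hr at 25C. Cells were ATM-null patient fibroblasts (F2112, hTERT), dosed 60 min, then exposed to the DSB inducer NCS for 30 min.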
MCF10A rerep: inducers of DNA re-replication in MCF 10A breast cells; Potency, µM (top dose mostly 46.1 µM), without a hit: at the top dose activity, positive = re-replication, hits mostly activators; hit rate 2.9% among 350,000; AID 624296; MCF 10A DNA re-replication, Hoechst nuclear intensity, 48 h; note: % of control where 0% means no effect; nearly all actives have a fitted effect of over 50% in size
Integrin act MD: activators of alpha7 integrin expression for muscular dystrophy; alpha7betagal myoblasts, beta-gal FDG fluorescence, 48 h; Potency, µM (highest dose often 38.3 µM), without a hit: at the top dose activation, usual class: activators; hit rate 0.064% among 350,000; AID 624291;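 note: 100% = response of the positive control SU9516; nearly all actives have a fitted effect of over 60% in size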
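Alpha7betagal+/- myoblasts (passage 13) were plated 16-24 hr, then exposed to compounds (1:260 dilution of DMSO stock) for 48 hours at 37C. After MPER lysis, β-galactosidase reporter activity was read as FDG fluorescence (ex 480/em 540) after 30 minutes.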
SW480 rerep: induces DNA re-replication in SW480 colon adenocarcinoma cells; Potency, µM (titrated, usually from 46.1 µM), inactives show top-dose re-replication activation, usual class: activators; hit rate 1.8% among 340,000; SW480 DNA re-replication, Hoechst DNA content imaging, 48 h; note: % of control where 0% means no effect; nearly all actives have a fitted effect of over 55% in size
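First, 250 cells per well were seeded. Next, compound or vehicle (23 nL) was pinned in, plates sat 48 hr at 37 C. Finally Hoechst was added for 40 min before fluorescence scanning.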
* = called active by the depositor; u = inconclusive; x = not tested or not shown; [ ] = dose if it differs, or a comment. Calls come from the whole dose curve; as a rule, active = well fitted activation curve with a large enough effect; inconclusive = small, poorly fitted or top-dose-only effect; inactive = no such curve, though single readings can be large or run the other way. Potency is the fitted concentration of half-maximal effect.

SMILES	Mito fusion act	A-T KAP1 phos	MCF10A rerep	Integrin act MD	SW480 rerep
CC(NCC(c1ccco1)N1CCCCC1)C(=O)NC1CCCC1 (stereo not drawn)	-0.4%	2.1%	52.7%	15.7%	-3.7%
COc1ccc(C(=O)OC(C)C(=O)NC(C)CCc2ccccc2)c(OC)c1 (stereo not drawn)	11.2µM*	9.8%	13.1%	u	20.9%
O=C(CCN1C(=O)NC2(CCCC2)C1=O)Nc1ccc(-c2nc3ccccc3s2)cc1	4.4%	4.5%	23.1µM*	-20.2%	16.4µM*
COc1ccc(C=C(c2nc3ccccc3s2)c2nc3ccccc3s2)cc1O	u	28.2µM*	13µM*	-41.0%	u
COc1ccc(-c2nnc(SCC(=O)Nc3ccc(Cl)cc3)n2C)cc1	-2.1%	-0.2%	3.26µM*	-21.8%	14.6µM*
N#C/C(=C(/O)CCl)c1nc2c(s1)CCc1ccccc1-2	31.3%	-1.9%	13µM*	u	u
O=C(/C=C/c1ccccc1)c1ccc2c3c(cccc13)CC2	4.8%	3.3%	18.4µM*	17.3%	9.4%
O=C(COC(=O)c1cc(S(=O)(=O)N2CCOCC2)ccc1Cl)c1ccc[nH]1	x	x	x	-11.4%	x
O=C1C2C(C(=O)N1/N=C/c1ccc(N3CCCCC3)o1)C1C=CC2C12CC2 (stereo not drawn)	5.9%	0.1%	18.4µM*	-2.6%	u
Cc1nnsc1C(=O)NNC(=O)c1cccc2ccccc12	-10.4%	12.3%	-0.9%	9.3%	-2.8%
CCOC(=O)[C@@H](NC(=O)CC[C@H]1O[C@@H](n2cc(C)c(=O)[nH]c2=O)C[C@@H]1O)C(C)C	x	x	x	-6.3%	x
Cc1ccc(NC(=O)c2ncn(CCCNCC3CCCCC3)n2)cc1C	x	x	x	-58.4%	x
CNc1oc(-c2ccc(C)cc2)nc1P(=O)(c1ccccc1)c1ccccc1	9.4%	16.6%	18.4µM*	-23.8%	6.3%
CCN(CC)CCn1nc2c3c(cccc3c1=O)-c1ccccc1-2	-12.7%	10.1%	21.3%	-0.5%	9.2µM*
Cc1ccc(C(=O)CSc2nc(-c3ccccc3)ccc2C#N)cc1	-0.7%	12.3%	3.66µM*	1.8%	u
CCn1nc([N+](=O)[O-])c(C(C#N)c2nc3cc(C(F)(F)F)ccc3s2)c(Cl)c1=O (stereo not drawn)	u	1.7%	29.4%	-33.4%	4.61µM*
COc1cccc(-n2nc(C#N)c(Cl)cc2=O)c1	-17.8%	-2.4%	4.47µM*	-67.4%	u
O=C(Cc1ccc([N+](=O)[O-])cc1)NCc1cccnc1	-0.2%	1.1%	1.1%	15.9%	-16.9%[9.22 µM]
Cc1cc(N2CCN(C)CC2)nc2ccc(NC(=S)N3CCN(c4ccc(F)cc4)CC3)cc12	8.5%	-0.2%	u	-53.1%	u
COCCN(C(=O)COC(=O)c1ccc(-c2ccccc2)cc1)c1c(N)n(Cc2ccccc2)c(=O)[nH]c1=O	x	x	5.4%	-9.1%	3.7%
O=C(/C=C/c1ccccc1)Nc1cccc(C(=O)N2CCCC2)c1	x	x	-7.2%	-15.0%	0.0%
CC(C)(C)Cc1c(-c2ccc(F)cc2)nc2ccc(Cl)cn12	x	x	x	-49.9%	x
CC(C)c1ccc(CN2CCC(n3nccc3NC(=O)C3CCCC3)CC2)cc1	x	x	x	10.7%	x
O=C(CCCN1C(=O)S/C(=C\C=C\c2ccccc2)C1=O)Nc1ccc(O)cc1	3.5%	-2.7%	11.6µM*	-39.6%	u
COc1ccc(/C=C(/NC(=O)c2ccccc2)c2nc3ccccc3[nH]2)cc1OC	-1.4%	-14.2%	20.6µM*	41.4%	u
Cc1cc(C(C)(C)C)ccc1OCCCCN1CCCC1	-10.0%	6.7%	13µM*	-40.2%	4.1%
Cc1ccc(CNc2ccc3c(c2)OCO3)cc1	-0.4%	x	23.1µM*	-14.0%[7.66 µM]	23.1µM*
CCCCN(C(=O)CCC(=O)Nc1cc(C)on1)C(C(=O)NC1CCCC1)c1ccc(OCC)cc1 (stereo not drawn)	6.9%	2.5%	-4.4%	9.7%	-12.1%
Cc1cc(C)c2nc(/N=C(\N)NC(=O)Nc3ccccc3)nc(C)c2c1	20.0%	-1.2%	20.6µM*	-27.1%	9.2µM*
COc1c2c(nc3occc13)C(CC=C(C)C)(OC)C(OC(C)=O)CC2 (stereo not drawn)	19.4%	x	3.4%	-16.3%	17.1%

Screening results: PubChem, National Center for Advancing Translational Sciences (NCATS)
